Data published in PubChem BioAssay (NCATS).
Inconclusive results are not listed. Values without a mark were called inactive. Active and inactive are the calls of the source. Calls come from the whole dose curve; as a rule, active = well fitted inhibition curve with a large enough effect; inconclusive = small, poorly fitted or top-dose-only effect; inactive = flat fitted curve, though single readings scatter.

Target: Glutathione peroxidase 1 (Homo sapiens) (UniProt P07203)
Assay: Primary qHTS Assay for Inhibitors of Recombinant Selenoprotein Glutathione Peroxidase 1 (GPX1) (AID 1845191); note: nearly all actives have a fitted effect of over 65% in size
Details: recombinant GPX1, GR-coupled NADPH fluorescence, 15 min; series mostly up to 48.8 µM; activity, negative = inhibition: at the top concentration
Text: Assay Provider: Elias S.J. Arner MD PhD.
Department of Medical Biochemistry and Biophysics
Karolinska Institutet, Solna, Stockholm, Sweden
Selenoprotein glutathione peroxidases (GPX), like the ubiquitously expressed GPX1 and the ferroptosis modulator GPX4, enact their antioxidant activities by reducing hydroperoxides using glutathione. […] GPX1 and GPX4 inhibitors have thus shown promise as anti-cancer agents. Existing inhibitors are often promiscuous, or modulate GPX activity only indirectly, so novel direct inhibitors identified through screening against GPX1 and GPX4 could be valuable. Here, we developed optimized glutathione reductase (GR)-coupled GPX assays for the biochemical high-throughput screen (HTS) of almost 12,000 compounds with known mechanisms of action. Initial hits were triaged using a GR counter-screen, assessed for isoform specificity using a separate GPX2 assay, and were assessed for general selenocysteine-targeting activity using a thioredoxin reductase (TXNRD1) assay. With this suite of assays, we identified novel GPX1/GPX2- and GPX4-specific inhibitors and can here present a validated pipeline for future discovery research for selenoprotein-targeting agents.
SEQUENCE No. (e.g., 1, 2, 3, etc.); […] (e.g., Cells, Incubation, Reagent, etc.); VALUE; DESCRIPTION.
1; Reagent 1; 3 uL; GPx1 enzyme or no enzyme control in 1536-well, black, solid Greiner assay plate.
2; Compound; 25 nL; Kalypsis pin tool (Wako USA) equipped with a 1536-well pin head.
3; Incubation; 30 min; room temperature.
4; Reagent 2; 1 uL; 10 nM GPX1, 1 mM GSH, 0.5 mM CHP, 0.5 mM NADPH, 100 nM GR, 0.01% BSA substrate
5; Detection; Fluorescence; ViewLux microplate reader, excitation 340 nm and emission 450 nm.
6; Incubation; 15 min; room temperature.
7; Detection; Fluorescence; ViewLux microplate reader, excitation 340 nm and emission 450 nm.
NOTES (numbers refer to Sequence numbers above)
1. 3 uL of 16.66 nM GPX1 and 0.016% BSA in assay buffer (50 mM Tris-HCl, 2 mM EDTA (pH 7.5), 150 mM NaCl) was added to columns 3-48 of 1536-well assay plates using a BioRAPTR Flying Reagent Dispenser (Let's Go Robotics (LGR), Carlsbad, CA). A no-enzyme control (0.01% BSA in TES assay buffer) was added to columns 1-2.
2. 25 nL of test compounds and DMSO controls were added to each well with a pin tool (Kalypsys).
3. The assay plates were incubated for 30 minutes at room temperature.
4. 1 uL of master mix (500 nM glutathione reductase (GR), 5 mM reduced glutathione (GSH), 2.5 mM NADPH in assay buffer) was added. 1 uL of cumene hydroperoxide (CHP) ([2.5 mM] in 50% EtOH) was then added within 5 minutes to initiate the reaction. Final concentrations were: 10 nM GPX1, 1 mM GSH, 0.5 mM CHP, 0.5 mM NADPH, 100 nM GR, 0.01% BSA.
5. Initial fluorescence readout (t=0) at 340/450 nm was measured using a ViewLux multimodal detector (PerkinElmer, Waltham, MA).
7. Endpoint fluorescence readout (t=15) at 340/450 nm was measured 15 min after room temperature incubation.
Potency is the fitted concentration of half-maximal effect.

Chain of Glutathione peroxidase 1 (Homo sapiens) (P07203 whole entry, looked up): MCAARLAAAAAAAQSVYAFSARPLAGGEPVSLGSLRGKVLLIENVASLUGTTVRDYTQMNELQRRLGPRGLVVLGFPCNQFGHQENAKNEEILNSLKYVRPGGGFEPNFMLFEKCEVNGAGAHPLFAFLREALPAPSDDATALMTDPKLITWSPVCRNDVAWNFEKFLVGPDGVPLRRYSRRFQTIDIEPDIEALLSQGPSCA

SMILES | activity, negative = inhibition | outcome | Potency
N=C(N)c1ccc(/C=C/c2ccc(C(=N)N)cc2O)cc1 | -13% |  | 
CC/C=C\C/C=C\C/C=C\C/C=C\C/C=C\C/C=C\CCC(=O)O | -8.02% |  | 
NS(=O)(=O)c1cc2c(cc1Cl)NC(Cc1ccccc1)NS2(=O)=O (stereo not given) |  | inactive | 
O=C(O[C@H]1CN2CCC1CC2)N1CCc2ccccc2[C@@H]1c1ccccc1 |  | inactive | 
CCOC(=O)[C@H](CS)NCCN[C@@H](CS)C(=O)OCC |  |  | 22.7 µM (active)
CC(C)(C)C(=O)OCC(=O)[C@H]1CC[C@H]2[C@@H]3CCC4=CC(=O)CC[C@]4(C)[C@H]3CC[C@]12C |  | inactive | 
CC(C)(C)NCC(O)c1ccc(O)c(CO)n1 (stereo not given) | -33.4% |  | 
CCC(O)c1ccccc1 (stereo not given) | -0.515% |  | 
CCCCC(O)c1ccccc1 (stereo not given) |  | inactive | 
CN(C)CCC=C1c2ccccc2C(C)(C)c2ccccc21 | -15.7% |  | 
Oc1cc(O)cc(O)c1 | -3.56% |  | 
CCCC1C(=O)N2C(N(C)C)=Nc3ccc(C)cc3N2C1=O (stereo not given) | -16.2% [at 98.3 µM] |  | 
N[C@@H](Cc1cc(I)c(Oc2ccc(O)c(I)c2)c(I)c1)C(=O)O |  |  | inactive
C[C@H](CCC(=O)O)[C@H]1CC[C@H]2[C@@H]3[C@H](O)C[C@@H]4C[C@H](O)CC[C@]4(C)[C@H]3C[C@H](O)[C@]12C | -7.08% |  | 
Cc1ccc(S(=O)(=O)O)cc1C |  | inactive | 
Cc1cc(=O)c(C(=O)N[C@@H](C(=O)N[C@@H]2C(=O)N3C(C(=O)O)=C(CSc4nnnn4C)CS[C@H]23)c2ccc(O)cc2)c[nH]1 |  |  | 12.8 µM (active)
Cc1cc(-c2ccc(N=Nc3c(S(=O)(=O)O)cc4cc(S(=O)(=O)O)cc(N)c4c3O)c(C)c2)ccc1N=Nc1c(S(=O)(=O)O)cc2cc(S(=O)(=O)O)cc(N)c2c1O | -5.22% |  | 
CC(=O)[O][Al][O]C(C)=O | -5.17% [at 9.52 µM] |  | 
CSc1nc2cc(Oc3cccc(Cl)c3Cl)c(Cl)cc2[nH]1 | 2.84% |  | 
CO[C@@]1(NC(=O)C2SC(=C(C(N)=O)C(=O)O)S2)C(=O)N2C(C(=O)O)=C(CSc3nnnn3C)CS[C@@H]21 (stereo not given in full) |  |  | 10.1 µM (active)

SMILES | activity, negative = inhibition | outcome | Potency
NC(=O)OCC(O)COc1ccc(Cl)cc1 (stereo not given) | -13.2% |  | 
C[N@+]12CCCC[C@@H]1CCC(=C(c1cccs1)c1cccs1)C2 | -10.8% |  | 
CCCCCc1ccc(C)cc1O | -4.38% |  | 
CCCc1nc(C(C)(C)O)c(C(=O)OCc2oc(=O)oc2C)n1Cc1ccc(-c2ccccc2-c2nn[nH]n2)cc1 | -9.06% |  | 
COc1ccc(-c2noc(CC(=O)O)c2-c2ccc(OC)cc2)cc1 | 2.19% |  | 
NC(=O)c1ccc[n+]([C@@H]2O[C@H](COP(=O)([O-])OP(=O)(O)OC[C@H]3O[C@@H](n4cnc5c(N)ncnc54)[C@H](O)[C@@H]3O)[C@@H](O)[C@H]2O)c1 |  | inactive | 
CC1=CC(=C(c2ccc(N)cc2)c2ccc(N)cc2)C=CC1=N |  | inactive | 
Nc1nc(/C(=C/CC(=O)O)C(=O)N[C@@H]2C(=O)N3C(C(=O)O)=CCS[C@H]23)cs1 |  |  | 9.04 µM (active)
COc1ccc2c(c1)N(C[C@H](C)CN(C)C)c1ccccc1S2 | -19.9% |  | 
CC1(C)[C@@H]2CC[C@@]1(C)[C@H](OC(=O)CSC#N)C2 |  | inactive | 
Cc1cc(O)c2c(c1)O[C@@]1(C)CC[C@H]3C(C)(C)CCCC34CO[C@@H]2[C@H]41 (stereo not given in full) | -6.03% |  | 
CC/C=C\C/C=C\C/C=C\C/C=C\C/C=C\CCCC(=O)O | -25% |  | 
OCCOCCOCCO |  | inactive | 
CC(/C=C/C=C(\C)C(=O)O[C@@H]1O[C@H](CO[C@@H]2O[C@H](CO)[C@@H](O)[C@H](O)[C@H]2O)[C@@H](O)[C@H](O)[C@H]1O)=C\C=C\C=C(C)\C=C\C=C(/C)C(=O)O[C@@H]1O[C@H](CO[C@@H]2O[C@H](CO)[C@@H](O)[C@H](O)[C@H]2O)[C@@H](O)[C@H](O)[C@H]1O | -15.4% |  | 
CCOC(=O)Oc1c(OC)cc(C(=O)O[C@@H]2C[C@@H]3CN4CCc5c([nH]c6cc(OC)ccc56)[C@H]4C[C@@H]3[C@H](C(=O)OC)[C@H]2OC)cc1OC | -12.9% |  | 
CC1(O)CCC(C(C)(C)O)CC1 (stereo not given) | 2.62% |  | 
CC(C)(C)c1ccc2c(S(=O)(=O)O)c(C(C)(C)C)ccc2c1 | 4.57% |  | 
CCN(CC)CCOC(=O)c1cccnc1 |  | inactive | 
CC(C)[C@H](N)C(=O)OCC(CO)OCn1cnc2c(=O)[nH]c(N)nc21 (stereo not given in full) | -14.1% |  | 
O=S(=O)(O)CCCS(=O)(=O)O | -20.8% |  | 
